Key:
Experiment in all cases: DAPPL (digital affinity profiling via proximity ligation, sequencing); 10 mM Tris-HCl pH 7.5, 50 mM NaCl, 1 mM DTT, 4% glycerol, room temperature, 30 min; GST-TFs on glutathione beads, 16-mer random dsDNA library, 0.1% formaldehyde crosslink after washing; high values mean tight binding
FEV = biological target: T1, FEV (Homo sapiens, UniProt Q99581 1-238); conditions: protein: recombinant; tags: N-terminal GST; dsDNA, one strand shown
T1 sequence: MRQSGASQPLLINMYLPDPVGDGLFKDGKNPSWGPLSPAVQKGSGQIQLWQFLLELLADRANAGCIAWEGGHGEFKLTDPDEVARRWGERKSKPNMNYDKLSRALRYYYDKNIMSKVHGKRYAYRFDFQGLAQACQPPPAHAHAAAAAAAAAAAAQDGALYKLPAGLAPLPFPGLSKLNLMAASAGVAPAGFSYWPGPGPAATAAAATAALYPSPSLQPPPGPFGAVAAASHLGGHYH
Procedure, shortened: (§1)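 GST fusions of human transcription factors were expressed in yeast and captured with glutathione beads. Once given DNA barcodes and pooled alongside a tag-only sample, they were incubated for 30 min at room temperature with 200 nmole of a random double-stranded 16-mer DNA library in Tris/NaCl/DTT/glycerol buffer, then washed, crosslinked (0.1% formaldehyde), proximity-ligated, PCR-amplified and sequenced on an Illumina NextSeq500. The binding signal of each hexamer is its read frequency for a factor divided by its frequency for the tag-only sample.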

ETV5 = ETV5 (Homo sapiens, UniProt P41161 1-510); conditions: protein: recombinant; tags: N-terminal GST; dsDNA, one strand shown
Chain of ETV5 (P41161 whole entry): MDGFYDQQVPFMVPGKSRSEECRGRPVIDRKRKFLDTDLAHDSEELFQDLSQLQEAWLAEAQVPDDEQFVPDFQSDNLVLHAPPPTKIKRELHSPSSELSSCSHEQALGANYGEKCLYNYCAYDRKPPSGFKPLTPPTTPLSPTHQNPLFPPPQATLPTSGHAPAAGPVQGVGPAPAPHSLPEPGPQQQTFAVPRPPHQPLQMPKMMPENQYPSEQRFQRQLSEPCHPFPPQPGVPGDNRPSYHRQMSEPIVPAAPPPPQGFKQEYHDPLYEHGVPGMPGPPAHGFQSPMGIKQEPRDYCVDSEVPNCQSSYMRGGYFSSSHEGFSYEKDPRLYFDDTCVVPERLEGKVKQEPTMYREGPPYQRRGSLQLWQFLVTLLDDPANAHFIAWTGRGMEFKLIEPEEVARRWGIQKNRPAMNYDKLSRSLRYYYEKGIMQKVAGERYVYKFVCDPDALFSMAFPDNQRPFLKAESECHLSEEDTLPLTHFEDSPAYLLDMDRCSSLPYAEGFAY
Procedure, shortened: as §1

HSF1 = HSF1 (Homo sapiens, UniProt Q00613 1-529); conditions: protein: recombinant; tags: N-terminal GST; chain copies: 3; dsDNA, one strand shown
Chain of HSF1 (Q00613 whole entry): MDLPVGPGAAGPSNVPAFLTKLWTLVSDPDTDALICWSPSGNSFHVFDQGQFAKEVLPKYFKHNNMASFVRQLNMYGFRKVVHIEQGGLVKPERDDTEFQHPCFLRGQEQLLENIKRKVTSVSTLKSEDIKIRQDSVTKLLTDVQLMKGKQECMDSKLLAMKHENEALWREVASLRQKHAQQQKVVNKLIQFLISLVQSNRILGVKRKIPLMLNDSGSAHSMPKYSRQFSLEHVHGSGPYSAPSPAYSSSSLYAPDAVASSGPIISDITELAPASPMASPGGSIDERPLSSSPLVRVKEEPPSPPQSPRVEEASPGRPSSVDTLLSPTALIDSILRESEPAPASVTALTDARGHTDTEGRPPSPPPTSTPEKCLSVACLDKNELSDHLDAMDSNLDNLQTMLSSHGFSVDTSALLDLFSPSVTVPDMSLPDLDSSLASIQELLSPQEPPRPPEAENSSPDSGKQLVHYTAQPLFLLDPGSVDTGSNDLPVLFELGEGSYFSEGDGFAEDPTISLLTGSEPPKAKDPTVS
Procedure, shortened: as §1

SPIC = biological target: T2, SPIC (Homo sapiens, UniProt Q8N5J4 1-248); conditions: protein: recombinant; tags: N-terminal GST; dsDNA, one strand shown
T2 sequence: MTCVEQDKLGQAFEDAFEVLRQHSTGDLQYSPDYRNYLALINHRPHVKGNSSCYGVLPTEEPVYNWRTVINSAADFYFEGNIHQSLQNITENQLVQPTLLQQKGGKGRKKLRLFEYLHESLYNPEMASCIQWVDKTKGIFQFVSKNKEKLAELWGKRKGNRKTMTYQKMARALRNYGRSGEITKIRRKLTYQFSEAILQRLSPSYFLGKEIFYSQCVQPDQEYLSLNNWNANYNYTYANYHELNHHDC
Procedure, shortened: as §1

ELF4 = ELF4 (Homo sapiens, UniProt Q99607 1-663); conditions: protein: recombinant; tags: N-terminal GST; dsDNA, one strand shown
Chain of ELF4 (Q99607 whole entry): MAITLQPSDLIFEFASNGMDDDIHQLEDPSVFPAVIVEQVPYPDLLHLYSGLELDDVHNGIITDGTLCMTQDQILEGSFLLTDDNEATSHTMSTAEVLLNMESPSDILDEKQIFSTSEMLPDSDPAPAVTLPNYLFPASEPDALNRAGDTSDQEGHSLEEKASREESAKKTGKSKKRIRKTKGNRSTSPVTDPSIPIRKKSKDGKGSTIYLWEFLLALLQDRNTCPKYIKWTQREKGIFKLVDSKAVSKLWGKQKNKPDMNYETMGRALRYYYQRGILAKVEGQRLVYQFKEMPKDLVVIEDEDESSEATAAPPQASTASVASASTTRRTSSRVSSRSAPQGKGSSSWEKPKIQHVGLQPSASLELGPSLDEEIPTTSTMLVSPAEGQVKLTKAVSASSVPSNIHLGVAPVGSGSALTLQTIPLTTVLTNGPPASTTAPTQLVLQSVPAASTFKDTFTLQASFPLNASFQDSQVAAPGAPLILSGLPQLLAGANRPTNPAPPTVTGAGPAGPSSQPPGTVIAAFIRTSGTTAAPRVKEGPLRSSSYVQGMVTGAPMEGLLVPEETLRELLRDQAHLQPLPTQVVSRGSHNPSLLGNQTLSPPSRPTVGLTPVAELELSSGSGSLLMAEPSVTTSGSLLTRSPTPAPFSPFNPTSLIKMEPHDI
Procedure, shortened: as §1

ELK4 = biological target: T3, ELK4 (Homo sapiens, UniProt P28324-2 1-405); conditions: protein: recombinant; tags: N-terminal GST; dsDNA, one strand shown
T3 sequence: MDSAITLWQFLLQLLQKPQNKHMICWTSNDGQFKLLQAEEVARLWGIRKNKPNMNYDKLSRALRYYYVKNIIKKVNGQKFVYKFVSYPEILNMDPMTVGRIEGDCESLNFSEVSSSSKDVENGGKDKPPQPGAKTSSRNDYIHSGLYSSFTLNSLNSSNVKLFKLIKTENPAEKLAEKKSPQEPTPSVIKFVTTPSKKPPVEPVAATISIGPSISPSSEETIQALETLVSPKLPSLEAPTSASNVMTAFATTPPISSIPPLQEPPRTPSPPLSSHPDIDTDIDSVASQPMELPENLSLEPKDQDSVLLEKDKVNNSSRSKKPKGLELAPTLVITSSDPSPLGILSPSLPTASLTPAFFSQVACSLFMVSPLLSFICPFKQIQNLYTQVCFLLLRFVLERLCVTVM
Procedure, shortened: as §1

ETV2 = biological target: T4, ETV2 (Homo sapiens, UniProt O00321 1-342); conditions: protein: recombinant; tags: N-terminal GST; dsDNA, one strand shown
T4 sequence: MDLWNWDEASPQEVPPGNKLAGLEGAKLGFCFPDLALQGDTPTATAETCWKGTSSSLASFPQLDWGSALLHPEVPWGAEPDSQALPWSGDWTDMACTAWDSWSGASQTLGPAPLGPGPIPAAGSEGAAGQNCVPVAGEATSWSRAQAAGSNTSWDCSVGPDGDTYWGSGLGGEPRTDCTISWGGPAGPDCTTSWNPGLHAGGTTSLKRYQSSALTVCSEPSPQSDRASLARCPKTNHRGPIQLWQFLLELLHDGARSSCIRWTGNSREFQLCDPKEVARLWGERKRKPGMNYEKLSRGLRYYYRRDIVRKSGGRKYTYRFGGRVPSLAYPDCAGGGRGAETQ
Procedure, shortened: as §1

ELF3 = biological target: T5, ELF3 (Homo sapiens, UniProt P78545 1-371); conditions: protein: recombinant; tags: N-terminal GST; dsDNA, one strand shown
T5 sequence: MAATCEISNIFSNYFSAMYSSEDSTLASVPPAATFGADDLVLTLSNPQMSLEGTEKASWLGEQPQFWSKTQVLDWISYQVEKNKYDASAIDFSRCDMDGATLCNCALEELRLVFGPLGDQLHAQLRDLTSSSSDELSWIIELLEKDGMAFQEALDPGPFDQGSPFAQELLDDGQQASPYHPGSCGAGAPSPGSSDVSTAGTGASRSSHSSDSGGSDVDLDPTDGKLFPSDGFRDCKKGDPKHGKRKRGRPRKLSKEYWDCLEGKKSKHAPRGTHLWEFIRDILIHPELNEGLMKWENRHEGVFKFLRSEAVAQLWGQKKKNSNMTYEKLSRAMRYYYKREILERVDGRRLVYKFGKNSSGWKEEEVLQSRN
Procedure, shortened: as §1

CRX = CRX (Homo sapiens, UniProt O43186 1-299); conditions: protein: recombinant; tags: N-terminal GST; dsDNA, one strand shown
Chain of CRX (O43186 whole entry): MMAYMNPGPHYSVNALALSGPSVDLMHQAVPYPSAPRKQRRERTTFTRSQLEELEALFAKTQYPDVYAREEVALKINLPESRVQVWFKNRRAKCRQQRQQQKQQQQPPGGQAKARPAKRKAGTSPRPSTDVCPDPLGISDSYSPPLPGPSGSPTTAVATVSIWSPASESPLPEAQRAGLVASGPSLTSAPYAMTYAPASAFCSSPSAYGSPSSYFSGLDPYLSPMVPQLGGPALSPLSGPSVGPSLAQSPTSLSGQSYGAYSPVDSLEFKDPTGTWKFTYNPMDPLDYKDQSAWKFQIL
Procedure, shortened: as §1

ETV1 = ETV1 (Homo sapiens, UniProt P50549 1-477); conditions: protein: recombinant; tags: N-terminal GST; dsDNA, one strand shown
Chain of ETV1 (P50549 whole entry): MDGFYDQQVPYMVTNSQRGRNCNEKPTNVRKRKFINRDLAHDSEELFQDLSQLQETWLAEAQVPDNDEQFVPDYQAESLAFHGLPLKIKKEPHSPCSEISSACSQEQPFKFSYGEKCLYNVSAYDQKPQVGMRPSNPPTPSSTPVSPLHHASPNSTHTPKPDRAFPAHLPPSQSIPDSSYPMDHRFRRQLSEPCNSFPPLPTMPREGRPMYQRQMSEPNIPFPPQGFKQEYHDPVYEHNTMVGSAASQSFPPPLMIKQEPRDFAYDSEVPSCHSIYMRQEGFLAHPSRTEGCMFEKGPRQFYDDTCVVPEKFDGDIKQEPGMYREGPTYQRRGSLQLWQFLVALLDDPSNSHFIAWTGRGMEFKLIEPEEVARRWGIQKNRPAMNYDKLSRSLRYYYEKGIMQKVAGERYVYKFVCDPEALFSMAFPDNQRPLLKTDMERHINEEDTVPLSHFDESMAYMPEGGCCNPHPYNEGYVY
Procedure, shortened: as §1

With TTTATT the binding signal (FEV) was 1.29 fold enrichment (6-mer frequency, TF over GST control), the binding signal (ETV5) was 1.29 fold enrichment (6-mer frequency, TF over GST control) and the binding signal (HSF1) was 1.46 fold enrichment (6-mer frequency, TF over GST control). The binding signal (SPIC) was 1.25 fold enrichment (6-mer frequency, TF over GST control), the binding signal (ELF4) was 1.3 fold enrichment (6-mer frequency, TF over GST control) and the binding signal (ELK4) was 1.27 fold enrichment (6-mer frequency, TF over GST control). The binding signal (ETV2) was 1.29 fold enrichment (6-mer frequency, TF over GST control), the binding signal (ELF3) was 1.29 fold enrichment (6-mer frequency, TF over GST control) and the binding signal (CRX) was 1.93 fold enrichment (6-mer frequency, TF over GST control). For the same sequence, the binding signal (ETV1) was 1.27 fold enrichment (6-mer frequency, TF over GST control).

Reference: PMC7862700, “An all-to-all approach to the identification of sequence-specific readers for epigenetic DNA modifications on cytosine”
